# The list is not random: actives were taken first. Their share in the collection is about 0.52%.
# Vif-A3G inh = inhibitors of Vif-APOBEC3G interaction; Q9HC16; HeLa A3G-eYFP + Vif (tagged APOBEC3G with the HIV-1 protein that degrades it), YFP fluorescence, overnight; Potency, µM (doses to about 46.1 µM), for inactives: at the top dose activity, negative = active, hits mostly inhibitors; 410,000 tested, 0.076% active; further: on the % scale 0 is the no-effect control and ±100 the full control effect; nearly all actives have a fitted effect of over 60% in size
# Target sequence (Q9HC16 whole entry, looked up): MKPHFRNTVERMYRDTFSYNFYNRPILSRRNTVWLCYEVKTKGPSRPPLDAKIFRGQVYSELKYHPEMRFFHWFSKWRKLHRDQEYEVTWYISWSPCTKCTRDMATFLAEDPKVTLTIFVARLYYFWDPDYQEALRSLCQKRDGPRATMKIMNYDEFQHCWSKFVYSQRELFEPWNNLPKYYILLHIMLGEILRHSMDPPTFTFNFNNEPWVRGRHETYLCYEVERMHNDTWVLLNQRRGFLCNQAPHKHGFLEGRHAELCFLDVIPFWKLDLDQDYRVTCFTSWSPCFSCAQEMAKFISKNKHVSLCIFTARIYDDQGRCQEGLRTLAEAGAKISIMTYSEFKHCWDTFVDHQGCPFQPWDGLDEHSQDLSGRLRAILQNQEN
#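 HeLa cells stably expressing Vif and C-terminally eYFP-tagged A3G, seeded overnight at 37 deg C, then exposed to compound by pintool overnight at 37 deg C. Rise in yellow fluorescence (Ex 488/Em 500-530, Acumen) marks blocked Vif-driven A3G degradation.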
# Epigenetic derep = regulators of epigenetic silencing causing reporter derepression in mouse cells; murine LDR cells, GFP reporter derepression, 30 h; Potency, µM (titrated, usually from 53.9 µM), inactives show at the highest dose GFP activation, most hits filed as activators; 280,000 tested, 0.2% active; further: % of control where 0% means no effect; nearly all actives have a fitted effect of over 60% in size
#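 Murine LDR cells carrying a silenced, genomically integrated CMV-driven GFP reporter were exposed to compound for 30 hours at 37 C. After PBS washes, GFP-positive cells (20–120 um objects) were counted by laser-scanning microplate cytometry.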
# Vif-A3F inh = blocks the Vif interaction with APOBEC3F; HeLa A3F-eYFP + Vif (tagged APOBEC3F with the HIV-1 protein that degrades it), YFP fluorescence increase; Potency, µM (series often up to 46.1 µM), for inactives: at the top dose activity, negative = active; 390,000 tested, 0.2% active; further: % of control where 0% means no effect; nearly all actives have a fitted effect of over 65% in size
#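 HeLa cells stably expressing A3F-eYFP plus Vif, plated and incubated overnight at 37 deg C, then exposed to compounds overnight at 37 deg C. Blocked degradation read as raised yellow fluorescence (Ex 488/Em 500-530).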
# PINK1 expr mod = modulators of PINK1 expression; 410,000 tested, 0.2% active; AID 624263; PINK1 immunofluorescence, high-content cytometry, 24 h; Potency, µM (highest dose often 76.6 µM), for inactives: at the top dose activation (PINK1 increase), most hits filed as activators; active means well fitted activation curve with a large enough effect; inconclusive means small, poorly fitted or top-dose-only effect; cell line not stated here; further: % of control where 0% means no effect; nearly all actives have a fitted effect of over 65% in size
#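 Readout is PINK1 immunofluorescence, quantified alongside mitochondrial, cell and nuclear markers by laser-scanning microplate cytometry. Cells from a stable line were exposed to compound titrations (5 concentrations) for 24 hours, with CCCP controls.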
# Active calls of the source: *; ? = inconclusive; . = no result given. Unless noted, the call rests on the fitted dose curve; in most records, active means well fitted curve in the direction sought with a large enough effect; inconclusive means small, poorly fitted or top-dose-only effect, or another doubt; inactive means no such curve, though single readings can be large; an effect the other way counts as inactive or inconclusive. Potency means the concentration at half of the fitted maximal effect.
SMILES,Vif-A3G inh,Epigenetic derep,Vif-A3F inh,PINK1 expr mod
CN(C)c1ccc(/C=C/c2cc[n+](C)cc2)cc1,?,11µM*,?,4%
COC(=O)c1ccccc1COn1c(=O)c[n+]([O-])c2ccccc21,?,?,.,-1%
CN(C)c1ccc(/C=C2\Cc3ccccc3C2=O)cc1,3.2µM*,.,.,0%
Cc1ncc2c(c1CNC(=O)c1ccc3c(c1)OCO3)CCN(C(=O)c1cn3ccccc3n1)C2,.,.,.,0%
CC(=O)N1CCN(c2nc3cc(C)ccc3cc2CN(C(=O)c2cccc3ccccc23)C2CC2)CC1,.,.,.,0%
COC(=O)c1cc(NC(=O)c2ccccc2)c(=O)oc1/C=C/Nc1ccc(Oc2ccccc2)cc1,?,?,8.9µM*,8%
CCCCCCc1cc2cc(S(=O)(=O)c3ccc(F)cc3)c(=O)oc2cc1O,-6%,1%,3%,40µM*
CC1CN(CC(=O)NCC2(N3CCOCC3)CCCC2)Cc2cc(Cl)ccc2O1 (stereo unspecified),.,.,.,0%
CCCCOC(=O)c1ccc(NC(=S)N2CCN(c3ncc4c(=O)c(C(=O)O)cn(CC)c4n3)CC2)cc1,3%,2%,-3%,28µM*
CCn1c2ccc(F)cc2c2nnc(NN)nc21,0%,-1%,2%,8%
O=C(NCCc1ccc(Cl)cc1)c1ccc2nc[nH]c2c1,0%,1%,8%,-1%
Cc1c(C(=O)NCc2ccco2)cnn1-c1ncc2c(n1)-c1ccccc1CC2,.,.,.,-1%
O=C(Nc1ccc2c(c1)OCCO2)c1ccco1,2%,-2%,-4%,11µM*
CCn1c2ccccc2c2cc(NC(=O)c3coc(=O)c(Br)c3)ccc21,.,7%,.,.
Cc1ccccc1Nc1sc(C(=O)c2ccccc2)c(N)c1C(=O)NCc1ccc(Cl)cc1,-12%,-1%,-9%,16µM*
COc1cccc(NC(=S)/C(=C(\[O-])c2cc(C)n(-c3ccccc3F)c2C)[n+]2ccc(N(C)C)cc2)c1,8%,-1%,-3%,16µM*
CCOc1ccccc1Nc1nnc(-c2cc3cc(OC)ccc3oc2=O)s1,-16%,18µM*,7.1µM*,5%
Cc1ccc(/C=C2\CCC3=C2OC(N)=C(C#N)C3c2ccc(C)cc2)cc1 (stereo unspecified),?,11µM*,?,?
CCNc1ncc2nc(CCc3ccccc3)c(=O)n(Cc3ccc(F)cc3)c2n1,.,.,.,45µM*
CCCCCCc1cc2cc(-c3nnc(-c4ccccc4O)o3)c(=O)oc2cc1O,3.2µM*,6.3µM*,?,?
CCOC(=O)c1sc(NC(=O)c2cc(-c3ccc(C)cc3)nc3ccccc23)c(C#N)c1C,-2%,-1%,-22%,?
N#C/C(=N\Nc1cccc([N+](=O)[O-])c1)C(=O)c1ccc(Br)cc1,-15%,-1%,9%,4.5µM*
Cc1c(C(=O)NCC(C)C)sc2ncnc(NCC3CCCO3)c12 (stereo unspecified),.,.,.,0%
COc1ccc(C(C#N)=Cc2ccccc2OC)cc1,-31%,.,-6%,12%
CN(C)c1ccc(/C=C/c2ccnc3ccc(I)cc23)cc1,8.9µM*,.,.,2%
SMILES,Vif-A3G inh,Epigenetic derep,Vif-A3F inh,PINK1 expr mod
CC(=O)Oc1c(-c2ccc(Br)o2)oc2ccccc2c1=O,-7%,.,13µM*,9%
NC1=NC(=O)/C(=C/c2ccc(-c3ccc(S(N)(=O)=O)cc3)o2)S1,-28%,.,0%,32µM*
COc1ccc(-n2cc(C(=O)c3cc(Cl)ccc3O)cc(C#N)c2=O)cc1,-15%,0%,-2%,?
Cn1cnnc1Sc1ccc(CN2CCOc3ccc(C4=Cc5ccccc5C4)cc3C2)o1,.,.,.,1%
COc1ccc(NC(=O)c2cc([N+](=O)[O-])ccc2O)cc1,1%,3%,-4%,28µM*
COc1ccc(C2C=C(c3ccc(Cl)cc3)Nc3nc(-c4ccc(Cl)cc4)nn32)cc1 (stereo unspecified),-28%,2%,?,16µM*
CC(C)C(NC(=O)c1ccoc1)c1nnc2n1CCN(Cc1ccc3c(c1)Cc1ccccc1-3)CC2 (stereo unspecified),.,.,.,0%
CCN1CCCC1CNCc1cc2ccc(SC)cc2nc1-c1cc(OC)ccc1OC (stereo unspecified),.,.,.,0%
O=C(c1ccc(NC(=S)Nc2ccc(Cl)c(Cl)c2)cc1)N1CCCC1,0%,0%,1%,28µM*
Cc1ccc(NC(=S)Nc2ccc(C(C)C)cc2)cc1S(=O)(=O)N1CCCCCC1,4%,1%,1%,11µM*
Cc1ccc2c(c1)C/C(=C/c1ccc(N(C)C)cc1)C2=O,-6%,.,.,0%
CCCOc1ccc2cc(C(=O)NCc3ccccc3)c(=O)oc2c1,-229%,.,32µM*,8%
OC1(c2cccnc2)CCN(Cc2ccc3c(c2)CN(Cc2ccc(F)c(F)c2)CCO3)CC1,.,.,.,-1%
COc1ccc(-c2nc3cnc(Nc4cccc(OC)c4)nc3n(C[C@H]3CCCO3)c2=O)cc1,.,.,.,25µM*
CCOC(=O)[C@@H]1[C@H]2COc3cc(OC)ccc3[C@H]2N2C(=O)N(c3ccc(C(F)(F)F)cc3)C(=O)[C@]12C,-1%,.,-10%,40µM*
CN(Cc1cc(Cl)cc(Cl)c1)[C@H]1C[C@H]2c3[nH]c4ccccc4c3CCN2C(=O)[C@H]1CO,-15%,.,-12%,45µM*
COc1cc2c3nnc(-c4ccc(F)cc4)c-3cn(Cc3cccc(C)c3)c2cc1OC,-6%,3.5µM*,?,?
COC(=O)c1ccc(CN2CCOc3ccc(CN4CCC(O)(c5cccnc5)CC4)cc3C2)cc1,.,.,.,0%
CC(=O)c1cccc(NC(=S)N2CCc3ccccc32)c1,4%,.,0%,-1%
COc1ccccc1C=NN=C(NN=Cc1ccccc1OC)NN=Cc1ccccc1OC,-4%,.,11%,28µM*
COc1ccc(NC(=O)CSc2ccc3c4c(cccc24)C(=O)c2ccccc2-3)cc1,?,?,11µM*,?
COc1ccc(-c2nc3c4ccccc4ccn3c2Cc2ccsc2)cc1OC,8.9µM*,.,.,-1%
O=C(Oc1c(CN2CCOCC2)cc(Cl)c2cccnc12)c1ccccc1Br,-28%,?,?,7%
COC(=O)[C@@H]1CCCN1Cc1ccc2c(c1)CN(Cc1ccc3c(c1)CCCN3C)CCO2,.,.,.,0%
CCOC(=O)Cc1csc(Nc2ccc(Cl)cc2)n1,2%,1%,-6%,0%
COc1cccc2ccc(CN3CCC4(CC3)c3ccccc3[C@@H](NC(=O)c3ccccc3)[C@@H]4O)nc12,.,.,.,0%
C=C(C(=O)c1ccccc1)C(C)C(=C)C(=O)c1ccccc1,5µM*,0%,?,12%
Cc1nn(C)c(Cl)c1CN1CCOc2ccc(CN3CCC(Oc4cccnc4)CC3)cc2C1,.,.,.,0%
BrC(=C\c1ccccc1)/C=N/N1CCN(c2ccccn2)CC1,0%,22µM*,1%,-2%
